According to the supplement of paper PMC3334620:
Over roughly 33,000 sequences, “E-score (-0.5 to 0.5)” has its median near -0.04; the highest 2% begin near 0.36. This is one part of a sample in which the highest values are shown more often than they occur.

biological target: T1, Hmlalpha2 (UniProt P0CY09); assay: PBM E-score (8-mer binding enrichment) (E-score (-0.5 to 0.5)); higher = stronger / more preferred TF binding; conditions: protein concentration: 200 nM; construct: GST-full length
T1 sequence: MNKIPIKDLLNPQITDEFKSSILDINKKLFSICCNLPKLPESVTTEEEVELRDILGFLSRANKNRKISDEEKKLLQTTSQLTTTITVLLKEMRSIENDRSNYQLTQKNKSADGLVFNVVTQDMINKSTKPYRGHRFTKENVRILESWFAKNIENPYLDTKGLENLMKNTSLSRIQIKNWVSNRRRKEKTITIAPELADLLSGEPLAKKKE
Procedure: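 Universal 'all 10-mer' protein binding microarrays (Agilent AMADID 015681) probed with GST-tagged S. cerevisiae TFs (full-length or DBD) made by in vitro transcription/translation (PURExpress), about 100-200 nM. Bound TF was detected with fluorescent anti-GST. Each ungapped 8-mer (which stands for itself and its reverse complement) is scored by the PBM enrichment score (E-score), a modified Wilcoxon-Mann-Whitney statistic from -0.5 to +0.5, computed with the Universal PBM Analysis Suite. Scale: above 0.35 generally sequence-specific binding.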

Sequence	PBM E-score
GCAATCTA	0.119
GACACATA	0.26
CAAACATA	0.118
GCAAAACA	0.135
AGAGAATG	-0.0972
CAATTACG	0.349
CAATATAC	0.131
AAGACAGT	-0.0478
AGCTGGAC	-0.0393
ATGGTAGA	0.079
CCGTGTCG	0.233
CCTTAGAG	-0.462
ACATGGCC	0.417
AAACAACT	0.0928
ACAGCAGC	0.0712
AAAACATA	0.39
GGGGAGTA	-0.225
GTATGTTA	0.414
AGCGGGGA	-0.24
CTCGTGGA	-0.107
CTGTGTTA	0.398
GCTTTACC	0.21
ATACTATG	0.0473
GTCCCTTA	-0.127
ATGCTGTG	0.238
CCCGTGGA	-0.176

Sequence	PBM E-score
TCAGTACA	0.227
CCCTGGGC	-0.302
ATATATAC	0.345
AAACATGG	0.349
GGTTTAGA	-0.168
AGATTTAT	0.0596
GGTGTGTA	0.423
ACCAAATA	0.191
TATGTAGA	0.424
GCTCAGAA	-0.0102
CCTACATA	0.13
ATTCAACA	0.352
CACATGCC	0.209
GTACAGAC	0.17
AAAACATG	0.434
AAACGACA	0.235
AAACATGT	0.445
ACCGTGTC	0.264
CACATAGG	0.0614
AATTGACA	0.275
GGGCGAAC	-0.178
CCACATGA	0.109
TATTTAGA	0.28
GGCTCTTA	-0.184
CGGTGTCA	-0.0723
CATGTATC	0.405

Sequence	PBM E-score
ATCTACTC	0.00965
CGATGTAA	0.417
CGTGTAGC	0.344
ATTATACA	0.34
CCATTCGA	-0.0609
AAACCTTT	-0.111
CCGCGATC	-0.238
GTTATACA	0.4
TATTGTAA	0.318
ATACGGTC	-0.0524
ACGAGGGA	-0.0452
ATTGTACA	0.403
GATGGACA	-0.0833
ACCACGTA	0.254
CGATGTAG	0.106
AACACAAC	0.409
CTTTCATA	0.162
AAGTTTCC	0.0351
ACACAGCG	0.424
ATGTAAAT	0.477
CAGTAATG	0.167
ACATACCA	0.227
ACGATTTA	0.244
GGGGGGCA	-0.328
GAATGTTA	0.287
ATACACTA	0.149

Sequence	PBM E-score
CGTAAGAA	0.106
TAACTACA	0.378
AATACCCT	-0.0975
GCATGTGA	0.263
GTATACAC	0.416
ACGGGTTG	-0.15
CCGCGGCC	-0.192
CTATACAG	0.0549
GACGCTCA	-0.111
GAGGTTAC	0.0883
ACACGAGA	0.291
ATCAAGTG	-0.0416
GTGTCTCA	-0.0554
CAGGCGAA	0.0909
CGTGTTAC	0.41
CATTACGC	0.321
ATTACGTA	0.431
ACACGCTA	0.414
AACATTAC	0.332
CTCTGCAA	-0.0611
GAGATTCC	-0.218
CCTTTACG	0.223
ACCACCAG	-0.148
GGATCCTA	-0.154
AATCAACG	0.202
AGAATAGC	-0.15

Sequence	PBM E-score
ATTGTACC	0.0764
CCCAAACG	-0.123
AGTAATCA	0.199
AAGTACAT	0.383
GTTCTGCA	0.104
CGTGTTAA	0.481
ACCGTGAT	-0.0701
CAAACACA	0.334
CCTTGTTA	0.371
CCTTCAAC	0.058
ACTAGGAG	-0.0601
GCACAACA	0.187
GCGCGGTA	0.0518
GCGTATAC	0.371
GCATGGCC	-0.0405
CCCCGTCC	-0.382
GATAAGTA	0.0843
AACAACGG	0.138
CGATTACG	0.274
CAGTACAG	0.0351
CCCTCGCG	-0.199
CCTGTGTC	0.0583
CATACCCG	-0.117
TAGTGTAA	0.323
GAAAAACC	-0.0498
CTACATAA	0.317

Sequence	PBM E-score
CCTTAAAC	-0.15
TTATGCAA	0.11
CATGTATA	0.466
GCTACATA	0.255
TGGATCCA	-0.063
AGTTAACG	0.248
AACAAGGC	0.219
CTTAACAA	0.307
ACAGAGAG	-0.0914
CACACACG	0.279
AGTCGGGA	-0.192
GACGCGTA	0.383
AACATGTT	0.46
CACACGTA	0.271
CGGGCAAC	-0.261
TAGTACAA	0.244
AGTCGCGA	-0.0755
ACGGGACT	-0.101
CTGTAAGC	-0.0257
GCAACACA	0.167
ATGTATAG	0.362
ACATGGTG	0.414
AACACAAT	0.373
TCAACACA	0.43
ATGTCAAA	0.354
AATCGTGC	0.151

Sequence	PBM E-score
ATGGTATA	0.178
ATAGCGAC	0.106
AGTTAACA	0.392
CGACCGAA	-0.0499
ACCGTGTA	0.473
ACGACATA	0.134
ATTACAAT	0.385
ATGTATTA	0.428
GATGCATC	0.0847
ACACACAT	0.379
CGTTTGAC	0.0383
AAATTACG	0.309
TGAAGGAA	-0.0399
AGTGCATA	0.1
GAAGTCGA	-0.0459
GATTCAAC	0.0589
ACAGATGC	-0.0548
CGATGTTA	0.353
CTGTCAAA	0.18
GCTTAAGC	0.187
CACGCGGA	0.109
CTACGTTA	0.316
AAGTAAAC	0.283
AGGAAAAA	0.00347
AACTACAG	0.0948
CTTGTGTC	0.0968

Sequence	PBM E-score
CTCTGACA	0.132
GTAAACAC	0.416
CGTACCTA	-0.0874
GACACAAA	0.14
CTTACAAG	0.312
ACCACCGT	-0.0982
TGTAAGAA	0.391
CGATTAAC	0.149
GCTCCAGA	-0.207
AATTACAC	0.467
ACAACAAA	0.284
ACATGATG	0.348
AGAGGTGA	-0.0117
ACCATGTC	0.296
CAGTCCCG	-0.196
ATGTAACG	0.362
ACTACACA	0.406
AATACATA	0.444
GTTATGTA	0.419
CATTACCC	-0.00064
GCATGGTA	0.189
CCTAATCA	0.0766
AGCAATGG	-0.0784
CACACAAA	0.126
CTATGTTC	0.252
ACGTAAGT	0.216

Sequence	PBM E-score
AGATGTAC	0.121
GGTAAACA	0.333
ACAACTAC	0.225
GATTCCAA	-0.0677
CATGTTTA	0.437
GAGACGAC	-0.19
CCATTACA	0.435
CCGTTAAC	0.0773
ACTACATC	0.275
CTACAACA	0.283
TCATTAGA	0.0985
CCGCTCTC	-0.296
CTTTACTA	0.252
TTACAAAA	0.266
AGACATGA	0.275
CCAACACG	0.375
GCACGGTA	-0.0709
CGTAATTC	0.321
ACGACATC	0.0415
CCGCGTAA	0.426
ATCACTGG	-0.0104
